The full list was thinned out, with hits kept by preference.
LmPK inh: qHTS Assay for Inhibitors of Leishmania Mexicana Pyruvate Kinase (LmPK) | purified LmPK, Kinase-Glo ATP luminescence, 1 h | Potency, µM (top dose mostly 57.5 µM), inactives show top-dose activity change, negative = inhibition, hits mostly inhibitors | hit rate 0.37% among 290,000; further: potency means the concentration at half of the fitted maximal effect; on the % scale 0 is the no-effect control and ±100 the full control effect
Target sequence (Q27686 whole entry, looked up): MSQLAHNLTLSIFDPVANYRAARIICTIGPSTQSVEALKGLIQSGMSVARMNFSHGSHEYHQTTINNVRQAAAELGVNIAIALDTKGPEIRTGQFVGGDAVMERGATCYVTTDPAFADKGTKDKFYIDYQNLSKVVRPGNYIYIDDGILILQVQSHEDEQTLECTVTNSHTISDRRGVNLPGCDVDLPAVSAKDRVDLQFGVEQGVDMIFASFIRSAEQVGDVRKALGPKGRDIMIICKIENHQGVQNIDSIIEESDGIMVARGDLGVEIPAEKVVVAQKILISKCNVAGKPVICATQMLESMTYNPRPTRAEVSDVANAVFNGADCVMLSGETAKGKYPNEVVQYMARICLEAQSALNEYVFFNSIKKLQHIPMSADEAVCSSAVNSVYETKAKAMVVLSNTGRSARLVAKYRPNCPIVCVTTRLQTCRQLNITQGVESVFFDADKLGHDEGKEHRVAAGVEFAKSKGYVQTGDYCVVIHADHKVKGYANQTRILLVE
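Purified LmPK (0.1 nM) with 0.5 mM PEP and 0.1 mM ADP in imidazole buffer pH 7.2 with MgCl2/KCl, 1 h at room temperature. ATP formed was read by luciferase luminescence and normalized to no-enzyme and uninhibited controls.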
TbPYK inhibitor: qHTS of Trypanosoma Brucei Inhibitors. AID 624173, 2012. TbPYK enzyme, Kinase-Glo Plus ATP luminescence, 45 min. pyruvate kinase (Trypanosoma brucei), Q57TT1. hit rate 0.12% among 410,000. Potency, µM (highest dose often 76.8 µM), without a hit: top-dose activity, negative = inhibition, hits mostly inhibitors; further: potency means the concentration at half of the fitted maximal effect; on the % scale 0 is the no-effect control and ±100 the full control effect; nearly all actives have a fitted effect of over 50% in size
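TbPYK + substrate in 50 mM TEA pH 7.2, 100 mM KCl, 10 mM MgCl2, 0.05% BSA, 0.01% Tween-20; cpd pinned; ADP 130 uM final; 45 min RT; Kinase-Glo Plus 10 min; luminescence endpoint.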
RE007 growth inh: qHTS Assay for Inhibitors of the HIV-1 protein Vpr; Potency, µM (doses to about 92.2 µM), without a hit: top-dose activity change, negative = less growth, actives largely listed as inhibitors; AID 651644, 2012; hit rate 0.21% among 360,000; S. pombe RE007 Vpr strain, BacTiter-Glo ATP luminescence, 24 h; active means well fitted falling curve with a large enough effect; inconclusive means small, poorly fitted or top-dose-only effect; inactive means no such curve, though single readings can be large or run the other way; further: potency means the concentration at half of the fitted maximal effect; on the % scale 0 is the no-effect control and ±100 the full control effect; nearly all actives have a fitted effect of over 50% in size
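Fission yeast RE007 carrying one integrated HIV-1 vpr copy, seeded at OD 0.01 in PMG+AL medium with 23 nL pinned compound. Grown 24 h at 30 degrees; viability read by BacTiter-Glo luminescence after 5 min.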
CHX counter: Cycloheximide Counterscreen for Small Molecule Inhibitors of Shiga Toxin; cell reporter, cycloheximide protein synthesis inhibition counterscreen; max response, %; hit rate 12% among 300,000; in the data active means max response mostly above about 13%, no sharp cut-off; inactive means mostly below about 14%; further: read at 38.3 µM for the half of the compounds with a filed dose; 0% is about no effect
FBPA Giardia inh: qHTS Assay for Inhibitors of Fructose-1,6-bisphosphate Aldolase from Giardia Lamblia; A8B2U2; purified Giardia FBPA; Potency, µM (highest dose often 59.6 µM), inactives show top-dose activity, negative = inhibition, most hits filed as inhibitors; hit rate 0.71% among 290,000; further: potency means the concentration at half of the fitted maximal effect; on the % scale 0 is the no-effect control and ±100 the full control effect; nearly all actives have a fitted effect of over 55% in size
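40 nM FBPA preincubated 10 min at RT with compound (up to 57.5 uM final), then substrate plus GAPDH/TPI/NAD/arsenate coupling and diaphorase/resazurin added. Fluorescence read after 20 min at RT, 525/598 nm.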
Shiga toxin inh: A qHTS for Small Molecule Inhibitors of Shiga Toxin; AID 2315, 2010; inhibition, % at 38.7 µM; hit rate 9.2% among 290,000; Vero cells, Shiga toxin protein synthesis inhibition reporter; in the data active means inhibition mostly above about 28%, no sharp cut-off; inactive means mostly below about 43%; further: 0% is about no effect
* hit, by the source's call; ? = inconclusive; nt = not tested or not shown; + = active, no number; [ ] = dose if it differs, or a comment. Unless noted, the call rests on the fitted dose curve; in most records, active means well fitted curve in the direction sought with a large enough effect; inconclusive means small, poorly fitted or top-dose-only effect, or another doubt; inactive means no such curve, though single readings can be large; an effect the other way counts as inactive or inconclusive.

SMILES	LmPK inh	TbPYK inhibitor	RE007 growth inh	CHX counter	FBPA Giardia inh	Shiga toxin inh
O=C(COC(=O)c1cccc(S(=O)(=O)N2CCOCC2)c1)Nc1nc(-c2ccccc2Cl)cs1	-3%	-4%	7%	28*	nt	93*
Cc1ccccc1NS(=O)(=O)c1cc(C(=O)NCCSC2CCCCC2)ccc1C	-1%	-9%	11µM*	2	-3%	21
CC(C)Oc1ccc(CNC(=S)Nc2ccccc2)cc1Cl	1%	6%	3%	8	6%	nt
O=[N+]([O-])c1ccc(N2CCN(CCOc3nonc3-c3ccccc3)CC2)c(Cl)c1	-1%	0%	5%	15	nt	-3
O=C(Cn1[nH]c(=O)c2ccccc2c1=O)NCCN1C(=O)S/C(=C\c2ccccc2)C1=O	nt	-3%	-10%	nt	nt	nt
Cc1ccc(C(=O)c2ccc(N3CCOCC3)c(F)c2)cc1	1%	3%	-28%	62*	-4%	66*
CSc1nsc(SCC(=O)Nc2ccc(F)cc2)n1	-1%	7%	-3%	9	-4%	42
CCC(=O)NC(=S)Nc1ccc(-c2nc3ccc(C)cc3s2)cc1	-3%	-7%	-3%	40*	3%	91*
CCn1cc(C(=O)NC(=S)Nc2sc3c(c2C(=O)OC)CCCCCC3)cn1	4%	-8%	15%	4	0%	-7
COc1ccc(C(=O)NC(=S)NCCc2ccccc2)cc1	-3%	-12%	10%	-1	-4%	22
CCOc1ccccc1N1CCN(C(=O)c2ccccc2OCc2c(C)noc2C)CC1	nt	-3%	1%	nt	nt	nt
CCOc1ccc2c(c1)nc(SCC(=O)c1ccc(Br)s1)n2C	-3%	-27%	-4%	2	-14%	-5
Cn1cc(CNC(=O)Nc2ccc3c(c2)OCO3)cn1	1%	-13%	1%	15*	1%	27
CCCOc1ccc(/C=N/NC(=O)CSc2ccccn2)cc1OC	0%	2%	-9%	36*	4%	85*
N#CC1=C(Nc2ccc(Br)cc2)CCC1	1%	9%	-3%	-1	?	23
COc1ccc2[nH]c3c(N4CC(C)OC(C)C4)ncnc3c2c1 (configuration not stated)	1%	-8%	-15%	9	-21%	-8
Nc1ccccc1C(=O)NNc1c2ccccc2nc2ccccc12	-16%	-7%	-4%	19*	-8%	111*
O=C(CCSCc1ccccc1Cl)NC1CCCCC1	13%	-7%	33%	37*	7%	95*
Cc1ccc(N=Cc2nc(-c3ccc(C)cc3)oc2O)cc1	-1%	-3%	18%	27*	-5%	97*
O=C(O)c1ccc(B(O)O)cc1	nt	nt	nt	nt	3%	nt
Cc1ccccc1-n1c(C)cc(/C=N/Nc2ccc([N+](=O)[O-])cn2)c1C	2%	0%	-6%	36*	-21%	91*
Cc1ccc(Oc2ncnc3sccc23)cc1	5%	9%	-2%	55*	-3%	91*
O=C1C=CC(=O)N1c1ccc(Nc2ccccc2)cc1	nt	?	11µM*	nt	nt	nt
COc1ccc(-c2nc(CN3CCC(C(=O)NCCCOC(C)C)CC3)c(C)o2)cc1OC	nt	1%	nt	nt	nt	nt
Cc1ccc(OCC(=O)N(Cc2ccccc2)c2ccccn2)cc1	-3%	-18%	19%	32*	-8%	3
SMILES	LmPK inh	TbPYK inhibitor	RE007 growth inh	CHX counter	FBPA Giardia inh	Shiga toxin inh
CC(C)(C)C1CCc2c(sc3ncn(N)c(=N)c23)C1 (configuration not stated)	2%	0%	-12%	13*	6%	40
COc1ccc(N2CCN(C3CCCN(C(=O)CN4CCCC4=O)C3)CC2)cc1 (configuration not stated)	-1%	-2%	2%	-4	8%	2
CN(c1ccccc1)S(=O)(=O)c1ccc(NC(=O)c2ccco2)cc1	0%	0%	5%	14	1%	20
C=C1[C@@H]2CC[C@H](C2)C1(C)C	nt	-6%	nt	-1	0%	3
O=C(c1cccc(COc2ccc(Cl)cc2Cl)c1)N1CCN(c2ccccn2)CC1	1%	2%	-29%	92*	8%	+
COc1ccc(N2CCN(C3C(=O)c4ccccc4N3C(C)=O)CC2)cc1 (configuration not stated)	nt	4%[15.4 µM]	nt	nt	nt	nt
COc1ccc(C(=S)N2CCC(C(N)=O)CC2)cc1Br	0%	-16%	-22%	0	?	-7
Cc1ccc(-c2nc(C)c(C(=O)O)s2)cc1	?	-12%	12%	21*	11%	37
N/C(=N\c1nc2ccccc2o1)NC(=O)c1ccccc1Br	-3%	-8%	5%	33*	2%	80*
COc1ccc(CNC(=O)c2cc(-c3ccc(C)c(C)c3)n[nH]2)cc1	nt	-4%	nt	nt	nt	nt
CCOc1ccccc1CNC(=O)c1ccc2c(c1)sc1nc(-c3cccc(OC)c3)cn12	nt	-2%	nt	nt	nt	nt
Oc1ccc(Br)cc1CNc1ccccn1	6%	-26%	-18%	13*	-1%	38
Cc1nn(-c2ccc(N3CCCC3)nn2)c(C)c1CCC(=O)Nc1ccccc1	nt	-4%	nt	nt	nt	nt
O=C(CSc1nc2ccccc2[nH]1)NCc1ccco1	0%	1%	-1%	29	-3%	65
CCC(Cc1ccccc1)NC(=O)Cn1ncc2c3ccccc3n(Cc3ccccc3)c2c1=O (configuration not stated)	nt	-1%	nt	nt	nt	nt
CC(C)C(=O)N1c2ncnn2C2(CCCCC2)[C@@H]2CCCC[C@@H]21	nt	0%	nt	nt	nt	nt
CCOC(=O)C1(CCc2ccccc2)CCN(C(=O)C2=C(C)OCCO2)CC1	0%	3%	-11%	22*	5%	42*

Screening data deposited in PubChem BioAssay by National Center for Advancing Translational Sciences (NCATS).
